HCV inhibitor = HCV inhibition; Huh7.5.1 HCVcc-Cre infection, luciferase reporter, 44 h; Potency, µM (doses to about 41.8 µM), inactives show at the highest dose activity change, negative = inhibition, hits mostly inhibitors; 340,000 compounds, 3.4% hits; AID 651820; also: potency is read from the fitted curve at half-maximal effect; % is scaled to controls: 0 for no effect and ±100 for the full control effect
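Cells seeded at 1,000/well and cultured 4 h, then compounds added followed by HCVcc-Cre virus (~0.5 moi). After 44 h further culture, luciferase substrate was added, plates held 15 min at room temperature, and luminescence read for 15 sec.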
Pf growth 48h = P. falciparum growth inhibition at 48 hours (one generation). Potency, µM (doses to about 28.7 µM), for inactives: top-dose activity change, negative = inhibition, actives largely listed as inhibitors. 310,000 compounds, 5.9% hits. P. falciparum luciferase growth in erythrocytes, 48 h; also: potency is read from the fitted curve at half-maximal effect; % is scaled to controls: 0 for no effect and ±100 for the full control effect
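Growth was read as firefly luciferase luminescence after a 48 h, 37 C, 5% CO2 exposure of compounds to reporter-bearing P. falciparum cultures (0.1% parasitemia, 2% hematocrit final) in Albumax-supplemented RPMI 1640.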
SARS PLP yeast = inhibitors of SARS-CoV papain-like protease in yeast. S. cerevisiae expressing SARS-CoV PLpro, growth rescue. 330,000 compounds, 0.19% hits. Potency, µM (series often up to 32.9 µM), for inactives: at the highest dose activity, positive = growth rescue, usual class: activators. AID 485353; calls by dose curve; also: potency is read from the fitted curve at half-maximal effect; 0% is about no effect; nearly all actives have a fitted effect of over 55% in size
Sm TGR inh = S. mansoni TGR enzyme inhibition; Q962Y6; purified TGR, DTNB reduction, TNB absorbance 405 nm; Potency, µM (titrated, usually from 114 µM), without a hit: at the top dose activity change, negative = inhibition, most hits filed as inhibitors; 360,000 compounds, 3% hits; also: potency is read from the fitted curve at half-maximal effect; % is scaled to controls: 0 for no effect and ±100 for the full control effect; nearly all actives have a fitted effect of over 60% in size
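First, TGR (20 nM dispensed) and NADPH were mixed with compound. Second, a 15 min room-temperature incubation followed. Third, further NADPH and then DTNB were added to start the reaction. Finally, TNB absorbance was monitored kinetically.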
Pf growth 96h = P. falciparum growth inhibition at 96 hour, primary screen for plastid delayed-death inhibitors. 320,000 compounds, 6.9% hits. P. falciparum luciferase reporter growth, 96 h. AID 504834. Potency, µM (doses to about 28.7 µM), inactives show at the highest dose activity change, negative = inhibition, most hits filed as inhibitors; also: potency is read from the fitted curve at half-maximal effect; % is scaled to controls: 0 for no effect and ±100 for the full control effect
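Two parasite generations (96 h, 37 C, 5% CO2) of compound exposure in infected erythrocytes (0.05% parasitemia, 2% hematocrit). Luciferase-reporter P. falciparum; decreased luminescence indicates inhibited growth, aimed at apicoplast-acting delayed death.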
HCMV antiviral = blocks human cytomegalovirus replication | HFF cells, HCMV-luciferase reporter, 72 h; hits give low values | activity change, negative = inhibition, % at 57.5 µM | 410,000 compounds, 4.5% hits; in the data active = activity change below about -60%; inconclusive = no clear call, values can overlap the other calls; inactive = above about -39%; also: % is scaled to controls: 0 for no effect and ±100 for the full control effect
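Human foreskin fibroblasts infected with luciferase-reporter HCMV at MOI 1 PFU/cell, compounds at two doses. Luciferase measured 72 h post infection; normalized to buffer-only basal and Salinomycin (10uM) controls.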
Numbers without * were called inactive; ? = inconclusive; nt = not tested or not shown; + = active, no number; ! = not active in a repeat; [ ] = dose if it differs, or a comment. Hits are enriched below; roughly 15% of the tested compounds scored in any of these assays. Unless noted, calls follow the shape of the dose curve; as a rule, active = well fitted curve in the direction sought with a large enough effect; inconclusive = small, poorly fitted or top-dose-only effect, or another doubt; inactive = no such curve, though single readings can be large; an effect the other way counts as inactive or inconclusive.

SMILES | HCV inhibitor | Pf growth 48h | SARS PLP yeast | Sm TGR inh | Pf growth 96h | HCMV antiviral
CC1CC(C)CN(C(=O)C(Cc2ccccc2)NC(=O)c2ccccc2)C1 (centres undefined) | -5% | ? | 1% | -10% | ? | -8
CCOC(=O)N1CCC(N2CCCC(CO)(Cc3cccc(OC)c3)C2)CC1 (centres undefined) | -2% | ? | -1% | -16%[57.1 µM] | 3.3µM* | 14
Cc1ccc(-n2c(C)cc(/C([O-])=C(/C(=S)Nc3ccc(F)c(Cl)c3)[n+]3ccccc3)c2C)cc1 | ? | nt | 4% | -18% | ? | -21
COc1ccccc1N1CCN(C(=O)C(CCSC)NS(=O)(=O)c2ccc3c(c2)oc(=O)n3C)CC1 (centres undefined) | nt | nt | nt | -7% | nt | 0
C/C(=N\NC(=O)Cn1ccc(C(F)(F)F)n1)c1ccco1 | -4% | -8% | 3% | -3% | 6% | 37
O=C(Nc1cccc(S(=O)(=O)NCc2ccco2)c1)c1cc(-c2ccc(F)cc2)nc2ccccc12 | ? | -23% | -3% | -10% | 12µM* | 29
CCOc1ccc(NC(=O)CC(=O)Nc2ccc(OCC)cc2)cc1 | 6% | nt | -2% | 0% | 31% | ?
O=C(Nc1ccc2[nH]c(=O)[nH]c2c1)c1ccc([N+](=O)[O-])o1 | 10µM* | ? | -1% | 40µM* | 12µM* | 0
COc1ccc(N2C(=O)c3cccc4c(N(C)CCO)ccc(c34)C2=O)cc1 | ? | 10µM* | -5% | ? | 22% | -28
CC(C)(C)c1ccc(C(=O)NNc2ncnc3c2cnn3-c2ccccc2)cc1 | nt | nt | nt | 0% | nt | -73*
CCOc1ccc(NC(=O)C2Cc3ccccc3N2C(=O)c2ccccc2)cc1 (centres undefined) | nt | nt | nt | 50µM* | nt | -5
CCOc1ccc(S(=O)(=O)N(CC)CC(=O)NCc2ccccn2)cc1C | -9% | 11% | 1% | 4% | ? | 1
Cc1ccccc1Cc1c(C)nc2nc(SCC(=O)NC(C)c3ccccc3)nn2c1C (centres undefined) | nt | nt | nt | -3% | nt | -10
OCCOCCNc1ncnc2c1cnn2-c1ccc(Cl)cc1 | -2% | 3.3µM* | 3% | 3% | nt | 118
CC(C)(C)C1CCc2c(sc(NC(=O)c3cc(C4CC4)on3)c2C#N)C1 (centres undefined) | 6% | nt | -1% | -19% | 2% | -24
Oc1ccc(N2CCN(C(c3ccccn3)c3nnnn3C3CCCC3)CC2)cc1 (centres undefined) | -4% | 10µM* | -6% | ? | 8% | -30
COc1cc2[nH]c(=O)n(Cc3ccc(C(=O)NCc4ccccc4)cc3)c(=O)c2cc1OC | nt | nt | nt | 1% | nt | 0
O=C(Nc1cccc(Cl)c1)Nc1cccc(Cl)c1 | -20% | 3.7µM* | -10% | -8% | -17% | ?
COc1ccc(C(=O)c2cc([N+](=O)[O-])ccc2N2CCOCC2)cc1 | ? | -18% | 0% | -5% | 50% | -99*
CC(C)COC(=O)c1cc(-c2ccc(/C=N/n3cnnc3)o2)ccc1Cl | -4% | 23% | 2% | 22µM* | nt | 24
O=C1CC(c2nnc(Cc3cccc(Cl)c3)o2)CN1c1ccccc1 (centres undefined) | nt | nt | nt | -12% | nt | -14
CCC(NC(=O)C1(C)CC1(Br)Br)c1ccc(C)cc1 (centres undefined) | 10% | -1% | 4% | 4% | 101% | -72*
CC(C(=O)Nc1ccc(Cl)cc1Cl)N1C(=O)NC2(CCCCCCC2)C1=O (centres undefined) | ? | ? | 1% | 1% | -4% | -5
O=C(O)c1ccccc1OCC1CCCO1 (centres undefined) | 30% | 15% | 3% | -16% | 34% | 9
O=C(CCNC(=O)c1ccccc1)NCCc1ccc(Cl)cc1 | 12% | -2% | -2% | 1% | 11% | 38
SMILES | HCV inhibitor | Pf growth 48h | SARS PLP yeast | Sm TGR inh | Pf growth 96h | HCMV antiviral
Cc1ccc(-n2nnnc2SC(C)C(=O)Nc2ccccc2-c2ccccc2)cc1 (centres undefined) | 8% | ? | ? | 2% | 9.3µM* | -61*
CC(=O)Nc1ccccc1N(CC(O)Cn1c2ccccc2c2ccccc21)S(=O)(=O)c1ccc(C)cc1 (centres undefined) | 11µM* | ? | -4% | -4% | ? | -11
CC(C)CC(=O)NC(=S)Nc1ccccc1C(=O)Nc1ccccc1 | 3% | 16% | 4% | 4% | nt | 10
CCNc1nc(NCC)nc(N/N=C/c2ccc(Br)cc2)n1 | 11µM* | ? | 1% | 2% | ? | ?
O=C(Nc1ccc(F)cc1)c1ccc(C(=O)N2CCCC(O)C2)cc1 (centres undefined) | 8% | 1% | 8% | 4µM* | 101% | -11
COc1ccc(/C=C2/NC(=O)CNC2=O)cc1 | 9% | 10% | 2% | ? | 23% | -1
Cc1cc(Br)ccc1NC(=O)c1sc2ncnc(N3CCN(c4ccccn4)CC3)c2c1C | ? | ? | -6% | 2% | 6% | 2
CCn1ccnc1C(O)c1ccc(N(C)C)cc1 (centres undefined) | 8% | 91% | -2% | 10µM* | -4% | 7
O=C(/C=N/O)Nc1ccc2sc3ccccc3c2c1 | 13µM* | 37% | -7% | 12% | 3% | -28
COc1ccc(NC(=O)Cn2c(=O)n(CCCC(=O)NCCc3ccc(C)cc3)c(=O)c3ccccc32)cc1Cl | nt | nt | nt | -8% | nt | -7
O=C1C(F)=CC(COC(c2ccccc2)(c2ccccc2)c2ccccc2)OC1n1cc(F)c(=O)[nH]c1=O (centres undefined) | ? | nt | nt | nt | nt | -99*
CC(=O)N1c2ccc(S(=O)(=O)N3CCC(C(=O)N4CCN(c5ccc(Cl)cc5)CC4)CC3)cc2CC1C (centres undefined) | 10µM* | ? | -8% | 7% | ? | -74*
O=C(c1ccc2c(c1)OCO2)[C@@H]1[C@@H]2C(=O)N(C3CCCCC3)C(=O)[C@@H]2C2c3ccccc3C=CN21 (some centres undefined) | -27% | 6.6µM* | -6% | 0% | 4.7µM* | -18
CCc1cccc(NS(=O)(=O)c2ccc3c(c2)n(C)c(=O)n3C)c1 | ? | -14% | -1% | 0% | 4.7µM* | -13
Cc1cc(C)cc(NC(=O)C2CCN(S(=O)(=O)c3cn(C)cn3)CC2)c1 | nt | nt | nt | 1% | nt | -17

Screens deposited in PubChem by National Center for Advancing Translational Sciences (NCATS).
